# Measurements: PMC7862700, “An all-to-all approach to the identification of sequence-specific readers for epigenetic DNA modifications on cytosine”
# Columns and labels:
# Assay in all cases: DAPPL (digital affinity profiling via proximity ligation, sequencing); 10 mM Tris-HCl pH 7.5, 50 mM NaCl, 1 mM DTT, 4% glycerol, room temperature, 30 min; GST-TFs on glutathione beads, 16-mer random dsDNA library, 0.1% formaldehyde crosslink after washing; high values mean tight binding
# FEV = target: T1, FEV (Homo sapiens, UniProt Q99581 1-238); conditions: protein: recombinant; tags: N-terminal GST; dsDNA, one strand shown
# T1 sequence: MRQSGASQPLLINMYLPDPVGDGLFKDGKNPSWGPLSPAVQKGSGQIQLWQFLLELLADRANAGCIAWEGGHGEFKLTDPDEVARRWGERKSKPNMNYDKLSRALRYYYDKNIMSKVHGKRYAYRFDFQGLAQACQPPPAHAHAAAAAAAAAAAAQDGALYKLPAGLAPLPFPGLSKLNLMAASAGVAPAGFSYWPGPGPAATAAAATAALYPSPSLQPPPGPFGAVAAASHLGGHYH
# Summary of the method: (§1)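 Human transcription factors fused to GST were expressed in yeast, captured on glutathione beads, given DNA barcodes and pooled with a GST-only negative control. Pools were incubated with 200 nmole of a 16-mer random double-stranded DNA library in Tris/NaCl/DTT/glycerol buffer at room temperature for 30 min. They were then washed, crosslinked with 0.1% formaldehyde, proximity-ligated (BsaI/T4 ligase, 1 h, 37 °C), PCR-amplified and sequenced on an Illumina NextSeq500. Binding signal is each 6-mer's read frequency for a factor divided by its frequency for the GST control.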
# ETV5 = ETV5 (Homo sapiens, UniProt P41161 1-510); conditions: protein: recombinant; tags: N-terminal GST; dsDNA, one strand shown
# Sequence of ETV5 (P41161 whole entry): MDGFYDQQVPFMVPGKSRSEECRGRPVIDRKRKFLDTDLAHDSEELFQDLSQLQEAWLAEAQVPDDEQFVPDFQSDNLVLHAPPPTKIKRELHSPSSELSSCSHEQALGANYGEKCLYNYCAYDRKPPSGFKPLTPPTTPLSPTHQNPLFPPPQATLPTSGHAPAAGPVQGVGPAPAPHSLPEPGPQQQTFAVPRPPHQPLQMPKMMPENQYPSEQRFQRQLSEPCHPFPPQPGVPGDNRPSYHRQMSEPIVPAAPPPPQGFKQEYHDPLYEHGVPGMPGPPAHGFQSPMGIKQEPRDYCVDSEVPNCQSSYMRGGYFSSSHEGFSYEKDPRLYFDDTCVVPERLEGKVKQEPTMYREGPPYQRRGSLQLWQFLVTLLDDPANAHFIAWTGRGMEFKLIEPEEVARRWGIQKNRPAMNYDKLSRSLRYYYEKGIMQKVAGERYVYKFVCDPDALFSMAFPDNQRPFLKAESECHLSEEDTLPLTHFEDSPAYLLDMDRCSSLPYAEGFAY
# Summary of the method: as §1
# HSF1 = HSF1 (Homo sapiens, UniProt Q00613 1-529); conditions: protein: recombinant; tags: N-terminal GST; chain copies: 3; dsDNA, one strand shown
# Sequence of HSF1 (Q00613 whole entry): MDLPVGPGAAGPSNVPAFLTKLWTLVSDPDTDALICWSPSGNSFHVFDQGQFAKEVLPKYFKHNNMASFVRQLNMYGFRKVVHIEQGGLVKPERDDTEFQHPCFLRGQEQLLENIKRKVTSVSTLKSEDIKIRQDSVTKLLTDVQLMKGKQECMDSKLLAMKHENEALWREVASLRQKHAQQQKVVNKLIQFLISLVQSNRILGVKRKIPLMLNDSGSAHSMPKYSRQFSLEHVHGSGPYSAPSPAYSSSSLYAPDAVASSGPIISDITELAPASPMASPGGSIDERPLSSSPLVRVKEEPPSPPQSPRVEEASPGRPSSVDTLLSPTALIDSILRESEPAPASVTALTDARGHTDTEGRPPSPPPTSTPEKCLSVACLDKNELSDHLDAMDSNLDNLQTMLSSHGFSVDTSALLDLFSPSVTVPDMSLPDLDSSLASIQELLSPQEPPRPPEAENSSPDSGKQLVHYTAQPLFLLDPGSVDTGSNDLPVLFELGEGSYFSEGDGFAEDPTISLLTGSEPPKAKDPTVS
# Summary of the method: as §1
# SPIC = target: T2, SPIC (Homo sapiens, UniProt Q8N5J4 1-248); conditions: protein: recombinant; tags: N-terminal GST; dsDNA, one strand shown
# T2 sequence: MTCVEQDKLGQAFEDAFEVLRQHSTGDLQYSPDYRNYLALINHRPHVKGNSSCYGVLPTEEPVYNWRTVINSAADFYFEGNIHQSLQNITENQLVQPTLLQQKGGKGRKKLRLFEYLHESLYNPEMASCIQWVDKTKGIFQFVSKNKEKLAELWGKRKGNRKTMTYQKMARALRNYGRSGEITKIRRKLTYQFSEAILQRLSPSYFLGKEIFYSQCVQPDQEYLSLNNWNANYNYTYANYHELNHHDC
# Summary of the method: as §1
# ELF4 = ELF4 (Homo sapiens, UniProt Q99607 1-663); conditions: protein: recombinant; tags: N-terminal GST; dsDNA, one strand shown
# Sequence of ELF4 (Q99607 whole entry): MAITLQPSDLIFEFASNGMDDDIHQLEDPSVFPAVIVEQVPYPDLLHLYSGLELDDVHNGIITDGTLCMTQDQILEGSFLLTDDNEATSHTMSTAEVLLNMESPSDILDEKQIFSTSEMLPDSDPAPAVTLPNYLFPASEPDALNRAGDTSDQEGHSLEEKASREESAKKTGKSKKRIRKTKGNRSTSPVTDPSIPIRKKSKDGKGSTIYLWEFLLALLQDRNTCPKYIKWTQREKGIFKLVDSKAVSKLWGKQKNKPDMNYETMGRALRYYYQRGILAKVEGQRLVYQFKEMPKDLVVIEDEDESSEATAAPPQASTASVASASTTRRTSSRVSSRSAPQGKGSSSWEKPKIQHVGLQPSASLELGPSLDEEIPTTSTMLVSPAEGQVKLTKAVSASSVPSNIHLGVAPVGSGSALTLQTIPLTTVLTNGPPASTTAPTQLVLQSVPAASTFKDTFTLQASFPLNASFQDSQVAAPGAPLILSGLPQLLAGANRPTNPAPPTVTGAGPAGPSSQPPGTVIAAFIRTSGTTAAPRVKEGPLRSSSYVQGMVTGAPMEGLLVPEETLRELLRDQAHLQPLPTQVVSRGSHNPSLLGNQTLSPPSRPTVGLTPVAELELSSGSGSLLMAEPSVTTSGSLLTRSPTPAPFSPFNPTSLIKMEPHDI
# Summary of the method: as §1
# ELK4 = target: T3, ELK4 (Homo sapiens, UniProt P28324-2 1-405); conditions: protein: recombinant; tags: N-terminal GST; dsDNA, one strand shown
# T3 sequence: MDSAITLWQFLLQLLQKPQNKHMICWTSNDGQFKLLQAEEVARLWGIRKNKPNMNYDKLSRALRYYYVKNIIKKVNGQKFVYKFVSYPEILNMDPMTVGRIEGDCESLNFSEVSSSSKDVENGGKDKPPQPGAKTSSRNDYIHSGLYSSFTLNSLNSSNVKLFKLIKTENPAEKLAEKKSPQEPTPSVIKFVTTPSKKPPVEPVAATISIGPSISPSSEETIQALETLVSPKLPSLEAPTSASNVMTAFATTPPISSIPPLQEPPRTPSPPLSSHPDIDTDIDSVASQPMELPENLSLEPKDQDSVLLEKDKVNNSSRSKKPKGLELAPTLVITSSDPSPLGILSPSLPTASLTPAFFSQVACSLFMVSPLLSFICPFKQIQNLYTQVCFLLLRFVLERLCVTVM
# Summary of the method: as §1
# ETV2 = target: T4, ETV2 (Homo sapiens, UniProt O00321 1-342); conditions: protein: recombinant; tags: N-terminal GST; dsDNA, one strand shown
# T4 sequence: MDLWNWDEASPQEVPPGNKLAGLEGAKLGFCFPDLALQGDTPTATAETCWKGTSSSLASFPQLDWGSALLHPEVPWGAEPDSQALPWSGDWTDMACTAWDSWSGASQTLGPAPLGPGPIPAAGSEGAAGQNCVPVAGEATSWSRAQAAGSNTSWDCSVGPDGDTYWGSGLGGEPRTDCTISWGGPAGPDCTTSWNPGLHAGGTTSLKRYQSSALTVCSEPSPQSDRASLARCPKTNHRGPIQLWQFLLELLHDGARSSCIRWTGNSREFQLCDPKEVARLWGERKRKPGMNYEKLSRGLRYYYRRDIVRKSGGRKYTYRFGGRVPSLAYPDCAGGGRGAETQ
# Summary of the method: as §1
# ELF3 = target: T5, ELF3 (Homo sapiens, UniProt P78545 1-371); conditions: protein: recombinant; tags: N-terminal GST; dsDNA, one strand shown
# T5 sequence: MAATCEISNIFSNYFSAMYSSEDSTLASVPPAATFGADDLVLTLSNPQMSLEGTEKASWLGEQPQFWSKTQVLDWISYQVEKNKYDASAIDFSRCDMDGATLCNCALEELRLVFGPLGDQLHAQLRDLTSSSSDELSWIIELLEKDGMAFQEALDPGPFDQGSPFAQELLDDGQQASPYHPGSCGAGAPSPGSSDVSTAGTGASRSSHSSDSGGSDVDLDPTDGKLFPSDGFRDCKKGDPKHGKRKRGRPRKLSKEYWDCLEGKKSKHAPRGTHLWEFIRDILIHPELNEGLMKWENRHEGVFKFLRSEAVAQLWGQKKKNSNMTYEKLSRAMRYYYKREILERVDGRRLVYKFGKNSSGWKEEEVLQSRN
# Summary of the method: as §1
# CRX = CRX (Homo sapiens, UniProt O43186 1-299); conditions: protein: recombinant; tags: N-terminal GST; dsDNA, one strand shown
# Sequence of CRX (O43186 whole entry): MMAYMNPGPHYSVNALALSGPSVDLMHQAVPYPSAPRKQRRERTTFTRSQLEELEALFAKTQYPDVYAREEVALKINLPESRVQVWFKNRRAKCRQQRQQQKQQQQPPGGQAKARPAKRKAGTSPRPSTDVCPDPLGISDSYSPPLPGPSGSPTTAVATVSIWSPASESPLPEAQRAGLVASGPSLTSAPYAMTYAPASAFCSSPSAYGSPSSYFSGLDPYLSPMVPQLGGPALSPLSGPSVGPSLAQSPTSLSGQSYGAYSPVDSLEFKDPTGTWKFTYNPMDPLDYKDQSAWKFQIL
# Summary of the method: as §1
# ETV1 = ETV1 (Homo sapiens, UniProt P50549 1-477); conditions: protein: recombinant; tags: N-terminal GST; dsDNA, one strand shown
# Sequence of ETV1 (P50549 whole entry): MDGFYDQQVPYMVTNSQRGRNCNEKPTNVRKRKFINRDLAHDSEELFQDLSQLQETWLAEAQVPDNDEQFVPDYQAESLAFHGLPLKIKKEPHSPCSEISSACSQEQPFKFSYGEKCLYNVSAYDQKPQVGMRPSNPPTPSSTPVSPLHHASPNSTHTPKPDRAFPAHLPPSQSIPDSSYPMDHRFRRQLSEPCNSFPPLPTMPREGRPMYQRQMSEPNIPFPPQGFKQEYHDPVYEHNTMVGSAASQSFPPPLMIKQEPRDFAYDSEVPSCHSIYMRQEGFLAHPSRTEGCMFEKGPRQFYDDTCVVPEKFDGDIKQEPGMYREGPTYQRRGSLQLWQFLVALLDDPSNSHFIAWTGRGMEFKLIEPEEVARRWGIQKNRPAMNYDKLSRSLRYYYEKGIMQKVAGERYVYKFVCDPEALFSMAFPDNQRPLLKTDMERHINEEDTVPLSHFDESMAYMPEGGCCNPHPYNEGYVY
# Summary of the method: as §1
# ERF = target: T6, ERF (Homo sapiens, UniProt P50548 1-548); conditions: protein: recombinant; tags: N-terminal GST; dsDNA, one strand shown
# T6 sequence: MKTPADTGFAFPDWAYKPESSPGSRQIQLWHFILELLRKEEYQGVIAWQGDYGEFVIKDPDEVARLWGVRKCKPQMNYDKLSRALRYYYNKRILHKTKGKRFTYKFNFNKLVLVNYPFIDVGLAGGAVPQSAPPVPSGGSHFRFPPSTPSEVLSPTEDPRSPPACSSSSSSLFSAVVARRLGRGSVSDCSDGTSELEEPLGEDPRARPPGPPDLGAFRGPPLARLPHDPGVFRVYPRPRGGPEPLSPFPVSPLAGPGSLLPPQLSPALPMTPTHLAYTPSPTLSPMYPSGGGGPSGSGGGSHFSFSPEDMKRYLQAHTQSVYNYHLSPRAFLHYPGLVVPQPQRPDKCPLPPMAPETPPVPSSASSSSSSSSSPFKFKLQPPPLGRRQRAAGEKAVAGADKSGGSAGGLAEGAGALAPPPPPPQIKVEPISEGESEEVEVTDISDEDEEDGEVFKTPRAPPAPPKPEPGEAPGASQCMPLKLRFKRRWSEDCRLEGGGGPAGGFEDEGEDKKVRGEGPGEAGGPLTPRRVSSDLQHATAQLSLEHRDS
# Summary of the method: as §1
# ETV3L = target: T7, ETV3L (Homo sapiens, UniProt Q6ZN32 1-361); conditions: protein: recombinant; tags: N-terminal GST; dsDNA, one strand shown
# T7 sequence: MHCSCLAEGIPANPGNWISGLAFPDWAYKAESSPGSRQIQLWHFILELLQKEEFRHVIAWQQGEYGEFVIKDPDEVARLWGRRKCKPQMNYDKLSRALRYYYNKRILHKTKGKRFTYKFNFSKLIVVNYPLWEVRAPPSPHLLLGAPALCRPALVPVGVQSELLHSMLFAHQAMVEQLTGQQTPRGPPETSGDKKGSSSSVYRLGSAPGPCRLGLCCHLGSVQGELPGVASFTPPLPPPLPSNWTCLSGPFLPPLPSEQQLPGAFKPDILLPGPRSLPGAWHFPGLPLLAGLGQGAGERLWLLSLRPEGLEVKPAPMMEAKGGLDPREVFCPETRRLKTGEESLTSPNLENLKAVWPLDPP
# Summary of the method: as §1
# ETS2 = target: T8, ETS2 (Homo sapiens, UniProt P15036 1-469); conditions: protein: recombinant; tags: N-terminal GST; dsDNA, one strand shown
# T8 sequence: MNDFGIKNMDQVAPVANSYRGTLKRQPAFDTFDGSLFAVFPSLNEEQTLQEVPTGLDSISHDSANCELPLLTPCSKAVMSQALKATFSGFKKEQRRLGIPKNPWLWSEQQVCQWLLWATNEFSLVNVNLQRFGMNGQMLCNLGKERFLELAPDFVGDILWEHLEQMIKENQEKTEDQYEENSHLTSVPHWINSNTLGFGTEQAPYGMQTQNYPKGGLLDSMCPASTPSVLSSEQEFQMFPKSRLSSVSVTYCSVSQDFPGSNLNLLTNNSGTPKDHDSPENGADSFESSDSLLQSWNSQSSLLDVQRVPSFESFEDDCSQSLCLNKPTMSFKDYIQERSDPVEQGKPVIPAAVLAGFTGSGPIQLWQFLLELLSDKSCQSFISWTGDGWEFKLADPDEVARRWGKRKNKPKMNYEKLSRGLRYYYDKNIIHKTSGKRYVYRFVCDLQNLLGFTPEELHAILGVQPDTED
# Summary of the method: as §1
# SPDEF = target: T9, SPDEF (Homo sapiens, UniProt O95238 1-335); conditions: protein: recombinant; tags: N-terminal GST; dsDNA, one strand shown
# T9 sequence: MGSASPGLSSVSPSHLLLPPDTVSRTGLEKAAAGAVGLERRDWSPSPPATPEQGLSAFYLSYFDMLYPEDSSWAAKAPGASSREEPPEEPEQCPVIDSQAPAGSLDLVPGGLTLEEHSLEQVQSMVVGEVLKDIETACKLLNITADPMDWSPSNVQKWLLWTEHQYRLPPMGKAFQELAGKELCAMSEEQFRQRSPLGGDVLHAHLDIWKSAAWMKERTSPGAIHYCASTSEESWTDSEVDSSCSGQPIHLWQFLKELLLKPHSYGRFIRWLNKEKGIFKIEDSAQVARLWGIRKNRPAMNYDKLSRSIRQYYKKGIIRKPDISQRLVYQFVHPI
# Summary of the method: as §1
# ETV7 = target: T10, ETV7 (Homo sapiens, UniProt Q9Y603 1-341); conditions: protein: recombinant; tags: N-terminal GST; dsDNA, one strand shown
# T10 sequence: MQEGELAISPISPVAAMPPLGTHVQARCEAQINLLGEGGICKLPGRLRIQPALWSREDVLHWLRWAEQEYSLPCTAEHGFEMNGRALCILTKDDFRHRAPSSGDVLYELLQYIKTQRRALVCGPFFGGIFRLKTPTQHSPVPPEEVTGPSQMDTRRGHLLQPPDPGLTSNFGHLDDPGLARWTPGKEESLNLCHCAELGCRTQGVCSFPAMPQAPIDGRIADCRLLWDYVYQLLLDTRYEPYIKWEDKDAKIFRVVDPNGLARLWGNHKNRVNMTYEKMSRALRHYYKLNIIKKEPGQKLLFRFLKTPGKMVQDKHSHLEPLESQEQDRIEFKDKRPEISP
# Summary of the method: as §1
# ELF5 = target: T11, ELF5 (Homo sapiens, UniProt Q9UKW6-2 1-255); conditions: protein: recombinant; tags: N-terminal GST; dsDNA, one strand shown
# T11 sequence: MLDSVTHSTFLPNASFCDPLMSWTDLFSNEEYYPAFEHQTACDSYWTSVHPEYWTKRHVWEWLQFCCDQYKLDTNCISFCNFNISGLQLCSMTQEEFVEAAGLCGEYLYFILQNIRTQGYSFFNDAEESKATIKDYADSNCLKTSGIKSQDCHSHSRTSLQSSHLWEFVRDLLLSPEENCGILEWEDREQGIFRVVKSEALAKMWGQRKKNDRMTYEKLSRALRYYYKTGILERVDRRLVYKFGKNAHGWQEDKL
# Summary of the method: as §1
# ETV3 = target: T12, ETV3 (Homo sapiens, UniProt P41162-2 1-143); conditions: protein: recombinant; tags: N-terminal GST; dsDNA, one strand shown
# T12 sequence: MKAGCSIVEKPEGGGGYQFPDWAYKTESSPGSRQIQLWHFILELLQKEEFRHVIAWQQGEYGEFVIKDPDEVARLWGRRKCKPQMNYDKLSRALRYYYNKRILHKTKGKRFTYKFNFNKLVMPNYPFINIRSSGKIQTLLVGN
# Summary of the method: as §1
# ETV6 = ETV6 (Homo sapiens, UniProt P41212 1-452); conditions: protein: recombinant; tags: N-terminal GST; dsDNA, one strand shown
# Sequence of ETV6 (P41212 whole entry): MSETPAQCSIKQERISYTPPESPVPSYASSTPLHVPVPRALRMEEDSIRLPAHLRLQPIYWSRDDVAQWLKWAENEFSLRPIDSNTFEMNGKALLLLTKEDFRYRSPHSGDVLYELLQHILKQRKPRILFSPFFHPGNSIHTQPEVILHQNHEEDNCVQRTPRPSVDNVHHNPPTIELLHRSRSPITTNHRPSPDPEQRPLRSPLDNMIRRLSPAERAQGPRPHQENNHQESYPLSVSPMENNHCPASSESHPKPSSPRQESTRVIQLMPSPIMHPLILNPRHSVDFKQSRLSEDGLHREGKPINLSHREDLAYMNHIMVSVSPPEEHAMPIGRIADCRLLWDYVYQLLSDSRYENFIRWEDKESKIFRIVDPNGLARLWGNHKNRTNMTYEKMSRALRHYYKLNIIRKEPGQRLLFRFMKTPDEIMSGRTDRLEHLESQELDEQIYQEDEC
# Summary of the method: as §1
sequence,measurement,setting,value
TTTGCC,binding signal,FEV,"1.26 fold enrichment (6-mer frequency, TF over GST control)"
same,binding signal,ETV5,"1.26 fold enrichment (6-mer frequency, TF over GST control)"
same,binding signal,HSF1,"1.24 fold enrichment (6-mer frequency, TF over GST control)"
same,binding signal,SPIC,"1.31 fold enrichment (6-mer frequency, TF over GST control)"
same,binding signal,ELF4,"1.29 fold enrichment (6-mer frequency, TF over GST control)"
same,binding signal,ELK4,"1.37 fold enrichment (6-mer frequency, TF over GST control)"
same,binding signal,ETV2,"1.29 fold enrichment (6-mer frequency, TF over GST control)"
same,binding signal,ELF3,"1.47 fold enrichment (6-mer frequency, TF over GST control)"
same,binding signal,CRX,"1.32 fold enrichment (6-mer frequency, TF over GST control)"
same,binding signal,ETV1,"1.33 fold enrichment (6-mer frequency, TF over GST control)"
same,binding signal,ERF,"1.31 fold enrichment (6-mer frequency, TF over GST control)"
same,binding signal,ETV3L,"1.2 fold enrichment (6-mer frequency, TF over GST control)"
same,binding signal,ETS2,"1.32 fold enrichment (6-mer frequency, TF over GST control)"
same,binding signal,SPDEF,"1.21 fold enrichment (6-mer frequency, TF over GST control)"
same,binding signal,ETV7,"1.26 fold enrichment (6-mer frequency, TF over GST control)"
same,binding signal,ELF5,"1.2 fold enrichment (6-mer frequency, TF over GST control)"
same,binding signal,ETV3,"1.32 fold enrichment (6-mer frequency, TF over GST control)"
same,binding signal,ETV6,"1.11 fold enrichment (6-mer frequency, TF over GST control)"
